Experimental data published in publication PMC7862700, “An all-to-all approach to the identification of sequence-specific readers for epigenetic DNA modifications on cytosine”.

Columns and labels:
Assay in all cases: DAPPL (digital affinity profiling via proximity ligation, sequencing); 10 mM Tris-HCl pH 7.5, 50 mM NaCl, 1 mM DTT, 4% glycerol, room temperature, 30 min; GST-TFs on glutathione beads, 16-mer random dsDNA library, 0.1% formaldehyde crosslink after washing; high values mean tight binding
Conditions in all cases: protein: recombinant; tags: N-terminal GST; dsDNA, one strand shown
FLI1 = molecular target: T1, FLI1 (Homo sapiens, UniProt Q01543 1-452)
T1 sequence: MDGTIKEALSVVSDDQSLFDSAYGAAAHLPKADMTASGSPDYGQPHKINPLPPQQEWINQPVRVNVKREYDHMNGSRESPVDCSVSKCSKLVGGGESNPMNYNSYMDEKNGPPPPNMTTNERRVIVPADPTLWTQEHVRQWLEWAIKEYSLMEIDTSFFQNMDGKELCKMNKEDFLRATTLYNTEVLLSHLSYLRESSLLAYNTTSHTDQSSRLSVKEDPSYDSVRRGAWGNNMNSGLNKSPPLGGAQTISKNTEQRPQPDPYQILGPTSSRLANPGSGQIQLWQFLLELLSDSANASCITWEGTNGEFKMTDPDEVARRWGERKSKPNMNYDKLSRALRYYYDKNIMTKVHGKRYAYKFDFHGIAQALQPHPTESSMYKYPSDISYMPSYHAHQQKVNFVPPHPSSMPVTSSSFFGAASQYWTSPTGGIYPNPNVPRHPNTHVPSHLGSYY
How it was run: (§1)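 Human transcription factors carrying a GST fusion were produced in yeast, bound to glutathione beads, tagged with DNA barcodes and pooled together with a tag-only sample. Each pool was held with 200 nmole of a random double-stranded 16-mer DNA library in Tris/NaCl/DTT/glycerol buffer for 30 min at room temperature, then washed, crosslinked in 0.1% formaldehyde, proximity-ligated with BsaI/T4 ligase (1 h, 37 °C), PCR-amplified and sequenced on an Illumina NextSeq500. Binding signal is the read frequency of each hexamer for a given factor divided by its frequency in the tag-only sample.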

ELK1 = molecular target: T2, ELK1 (Homo sapiens, UniProt P19419 1-428)
T2 sequence: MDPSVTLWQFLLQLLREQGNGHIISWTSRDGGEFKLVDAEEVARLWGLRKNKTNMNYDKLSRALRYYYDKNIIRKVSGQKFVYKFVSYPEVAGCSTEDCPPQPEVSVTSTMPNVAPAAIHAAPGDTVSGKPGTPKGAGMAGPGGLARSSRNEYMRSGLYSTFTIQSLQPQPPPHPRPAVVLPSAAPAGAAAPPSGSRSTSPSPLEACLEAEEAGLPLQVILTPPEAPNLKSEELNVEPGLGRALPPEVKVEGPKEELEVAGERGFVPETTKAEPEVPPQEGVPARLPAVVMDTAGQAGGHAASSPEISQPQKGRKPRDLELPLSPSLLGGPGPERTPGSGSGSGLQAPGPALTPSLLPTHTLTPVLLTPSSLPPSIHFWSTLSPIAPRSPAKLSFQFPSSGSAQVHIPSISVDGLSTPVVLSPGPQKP
How it was run: as §1

GABPA = molecular target: T3, GABPA (Homo sapiens, UniProt Q06546 1-454)
T3 sequence: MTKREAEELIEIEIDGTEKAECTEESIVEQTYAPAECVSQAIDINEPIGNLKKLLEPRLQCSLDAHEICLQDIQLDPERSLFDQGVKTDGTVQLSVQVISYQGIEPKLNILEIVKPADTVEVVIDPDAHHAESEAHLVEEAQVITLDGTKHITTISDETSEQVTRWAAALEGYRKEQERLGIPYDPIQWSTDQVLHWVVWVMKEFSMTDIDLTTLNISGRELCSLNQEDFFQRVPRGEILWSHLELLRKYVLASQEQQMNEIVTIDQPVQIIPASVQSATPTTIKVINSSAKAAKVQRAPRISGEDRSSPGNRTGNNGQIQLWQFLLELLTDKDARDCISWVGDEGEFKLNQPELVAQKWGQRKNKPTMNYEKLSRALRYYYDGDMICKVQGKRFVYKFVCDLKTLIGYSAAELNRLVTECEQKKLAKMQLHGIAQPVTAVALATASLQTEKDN
How it was run: as §1

ERG = molecular target: T4, ERG (Homo sapiens, UniProt P11308 1-479)
T4 sequence: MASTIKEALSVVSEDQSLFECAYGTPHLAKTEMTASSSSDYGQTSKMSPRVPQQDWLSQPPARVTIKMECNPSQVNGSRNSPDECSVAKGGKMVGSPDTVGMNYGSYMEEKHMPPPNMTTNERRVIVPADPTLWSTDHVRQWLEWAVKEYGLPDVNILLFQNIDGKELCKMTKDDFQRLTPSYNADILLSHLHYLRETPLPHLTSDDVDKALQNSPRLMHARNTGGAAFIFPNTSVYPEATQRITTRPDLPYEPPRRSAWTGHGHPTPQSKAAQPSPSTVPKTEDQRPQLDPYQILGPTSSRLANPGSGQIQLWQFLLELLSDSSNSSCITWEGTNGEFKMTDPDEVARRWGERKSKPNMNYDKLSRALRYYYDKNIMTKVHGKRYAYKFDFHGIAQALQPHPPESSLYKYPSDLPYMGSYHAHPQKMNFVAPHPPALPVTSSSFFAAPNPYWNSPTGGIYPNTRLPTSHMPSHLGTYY
How it was run: as §1

ELF1 = ELF1 (Homo sapiens, UniProt P32519 1-619)
How it was run: as §1

EHF = molecular target: T5, EHF (Homo sapiens, UniProt Q9NZC4 1-300)
T5 sequence: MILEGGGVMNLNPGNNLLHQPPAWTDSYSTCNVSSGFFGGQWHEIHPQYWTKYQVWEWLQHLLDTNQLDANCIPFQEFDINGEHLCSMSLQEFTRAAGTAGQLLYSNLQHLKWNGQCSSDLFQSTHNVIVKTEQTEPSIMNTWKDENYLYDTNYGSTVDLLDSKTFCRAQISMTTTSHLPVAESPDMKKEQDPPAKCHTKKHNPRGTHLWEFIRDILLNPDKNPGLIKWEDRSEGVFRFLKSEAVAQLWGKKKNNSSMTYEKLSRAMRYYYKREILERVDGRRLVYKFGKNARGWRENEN
How it was run: as §1

SPI1 = SPI1 (Homo sapiens, UniProt P17947 1-270)
How it was run: as §1

SPIB = SPIB (Homo sapiens, UniProt Q01892 1-262)
How it was run: as §1

ELK3 = molecular target: T6, ELK3 (Homo sapiens, UniProt P41970 1-407)
T6 sequence: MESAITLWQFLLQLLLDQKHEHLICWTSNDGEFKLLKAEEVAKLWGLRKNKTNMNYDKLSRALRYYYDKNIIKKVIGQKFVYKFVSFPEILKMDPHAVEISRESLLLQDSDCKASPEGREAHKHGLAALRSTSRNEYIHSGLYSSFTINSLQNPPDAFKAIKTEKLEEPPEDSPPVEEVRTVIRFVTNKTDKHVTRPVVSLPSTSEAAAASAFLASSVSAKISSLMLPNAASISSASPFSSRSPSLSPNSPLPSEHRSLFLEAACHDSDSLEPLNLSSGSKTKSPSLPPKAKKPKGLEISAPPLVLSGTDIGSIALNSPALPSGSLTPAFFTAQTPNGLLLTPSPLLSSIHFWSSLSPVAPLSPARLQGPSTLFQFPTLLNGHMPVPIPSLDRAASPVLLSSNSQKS
How it was run: as §1

Chain of SPIB (Q01892 whole entry): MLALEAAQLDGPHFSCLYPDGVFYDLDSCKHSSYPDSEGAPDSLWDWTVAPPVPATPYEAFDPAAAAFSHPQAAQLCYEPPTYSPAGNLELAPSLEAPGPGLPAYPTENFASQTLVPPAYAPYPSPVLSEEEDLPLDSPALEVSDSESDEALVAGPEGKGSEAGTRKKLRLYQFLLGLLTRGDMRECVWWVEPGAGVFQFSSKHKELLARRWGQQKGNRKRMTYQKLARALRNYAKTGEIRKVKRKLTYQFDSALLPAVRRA
Chain of ELF1 (P32519 whole entry): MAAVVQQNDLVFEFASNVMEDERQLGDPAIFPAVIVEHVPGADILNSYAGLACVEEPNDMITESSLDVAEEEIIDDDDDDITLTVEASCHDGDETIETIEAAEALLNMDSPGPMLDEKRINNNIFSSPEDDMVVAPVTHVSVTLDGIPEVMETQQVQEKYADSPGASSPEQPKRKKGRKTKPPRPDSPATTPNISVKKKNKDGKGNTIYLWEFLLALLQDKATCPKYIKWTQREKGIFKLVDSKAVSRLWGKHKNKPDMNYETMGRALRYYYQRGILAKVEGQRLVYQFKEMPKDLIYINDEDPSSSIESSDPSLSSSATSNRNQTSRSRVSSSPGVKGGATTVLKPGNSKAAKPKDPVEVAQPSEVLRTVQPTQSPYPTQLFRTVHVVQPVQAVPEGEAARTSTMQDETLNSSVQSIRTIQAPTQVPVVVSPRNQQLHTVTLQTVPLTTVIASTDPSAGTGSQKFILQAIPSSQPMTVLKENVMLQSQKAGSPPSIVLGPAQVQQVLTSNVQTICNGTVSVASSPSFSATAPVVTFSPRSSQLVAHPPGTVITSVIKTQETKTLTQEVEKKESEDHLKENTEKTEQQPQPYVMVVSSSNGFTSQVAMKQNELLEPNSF

TGCATC
binding signal (FLI1): 1.35 fold enrichment (6-mer frequency, TF over GST control)
binding signal (ELK1): 1.42 fold enrichment (6-mer frequency, TF over GST control)
binding signal (GABPA): 1.38 fold enrichment (6-mer frequency, TF over GST control)
binding signal (ERG): 1.43 fold enrichment (6-mer frequency, TF over GST control)
binding signal (ELF1): 1.31 fold enrichment (6-mer frequency, TF over GST control)
binding signal (EHF): 1.33 fold enrichment (6-mer frequency, TF over GST control)
binding signal (SPI1): 1.42 fold enrichment (6-mer frequency, TF over GST control)
binding signal (SPIB): 1.35 fold enrichment (6-mer frequency, TF over GST control)
binding signal (ELK3): 1.44 fold enrichment (6-mer frequency, TF over GST control)

AATATA
binding signal (FLI1): 1.28 fold enrichment (6-mer frequency, TF over GST control)
binding signal (ELK1): 1.38 fold enrichment (6-mer frequency, TF over GST control)
binding signal (GABPA): 1.35 fold enrichment (6-mer frequency, TF over GST control)
binding signal (ERG): 1.33 fold enrichment (6-mer frequency, TF over GST control)
binding signal (ELF1): 1.37 fold enrichment (6-mer frequency, TF over GST control)
binding signal (EHF): 1.42 fold enrichment (6-mer frequency, TF over GST control)
binding signal (SPI1): 1.37 fold enrichment (6-mer frequency, TF over GST control)
binding signal (SPIB): 1.28 fold enrichment (6-mer frequency, TF over GST control)
binding signal (ELK3): 1.43 fold enrichment (6-mer frequency, TF over GST control)

ACCCCA
binding signal (FLI1): 1.05 fold enrichment (6-mer frequency, TF over GST control)
binding signal (ELK1): 1.12 fold enrichment (6-mer frequency, TF over GST control)
binding signal (GABPA): 1.15 fold enrichment (6-mer frequency, TF over GST control)
binding signal (ERG): 1.08 fold enrichment (6-mer frequency, TF over GST control)
binding signal (ELF1): 1.11 fold enrichment (6-mer frequency, TF over GST control)
binding signal (EHF): 1.11 fold enrichment (6-mer frequency, TF over GST control)
binding signal (SPI1): 1.08 fold enrichment (6-mer frequency, TF over GST control)
binding signal (SPIB): 1.05 fold enrichment (6-mer frequency, TF over GST control)
binding signal (ELK3): 1.02 fold enrichment (6-mer frequency, TF over GST control)

TACACA
binding signal (FLI1): 1.21 fold enrichment (6-mer frequency, TF over GST control)
binding signal (ELK1): 1.14 fold enrichment (6-mer frequency, TF over GST control)
binding signal (GABPA): 1.15 fold enrichment (6-mer frequency, TF over GST control)
binding signal (ERG): 1.26 fold enrichment (6-mer frequency, TF over GST control)
binding signal (ELF1): 1.21 fold enrichment (6-mer frequency, TF over GST control)
binding signal (EHF): 1.25 fold enrichment (6-mer frequency, TF over GST control)
binding signal (SPI1): 1.11 fold enrichment (6-mer frequency, TF over GST control)
binding signal (SPIB): 1.23 fold enrichment (6-mer frequency, TF over GST control)
binding signal (ELK3): 1.18 fold enrichment (6-mer frequency, TF over GST control)

CTCAAA
binding signal (FLI1): 1.2 fold enrichment (6-mer frequency, TF over GST control)
binding signal (ELK1): 1.14 fold enrichment (6-mer frequency, TF over GST control)
binding signal (GABPA): 1.16 fold enrichment (6-mer frequency, TF over GST control)
binding signal (ERG): 1.13 fold enrichment (6-mer frequency, TF over GST control)
binding signal (ELF1): 1.25 fold enrichment (6-mer frequency, TF over GST control)
binding signal (EHF): 1.11 fold enrichment (6-mer frequency, TF over GST control)
binding signal (SPI1): 1.29 fold enrichment (6-mer frequency, TF over GST control)
binding signal (SPIB): 1.23 fold enrichment (6-mer frequency, TF over GST control)
binding signal (ELK3): 1.15 fold enrichment (6-mer frequency, TF over GST control)

TCTGGG
binding signal (FLI1): 1.1 fold enrichment (6-mer frequency, TF over GST control)
binding signal (ELK1): 1.06 fold enrichment (6-mer frequency, TF over GST control)
binding signal (GABPA): 1.06 fold enrichment (6-mer frequency, TF over GST control)
binding signal (ERG): 1.04 fold enrichment (6-mer frequency, TF over GST control)
binding signal (ELF1): 1.18 fold enrichment (6-mer frequency, TF over GST control)
binding signal (EHF): 1.09 fold enrichment (6-mer frequency, TF over GST control)
binding signal (SPI1): 1.12 fold enrichment (6-mer frequency, TF over GST control)
binding signal (SPIB): 1.02 fold enrichment (6-mer frequency, TF over GST control)
binding signal (ELK3): 1.28 fold enrichment (6-mer frequency, TF over GST control)

GGCTAG
binding signal (FLI1): 1.07 fold enrichment (6-mer frequency, TF over GST control)
binding signal (ELK1): 1.11 fold enrichment (6-mer frequency, TF over GST control)
binding signal (GABPA): 1.1 fold enrichment (6-mer frequency, TF over GST control)
binding signal (ERG): 1.1 fold enrichment (6-mer frequency, TF over GST control)
binding signal (ELF1): 1.09 fold enrichment (6-mer frequency, TF over GST control)
binding signal (EHF): 1.05 fold enrichment (6-mer frequency, TF over GST control)
binding signal (SPI1): 1.08 fold enrichment (6-mer frequency, TF over GST control)
binding signal (SPIB): 1.18 fold enrichment (6-mer frequency, TF over GST control)
binding signal (ELK3): 1 fold enrichment (6-mer frequency, TF over GST control)

AATGAA
binding signal (FLI1): 1.11 fold enrichment (6-mer frequency, TF over GST control)
binding signal (ELK1): 1.1 fold enrichment (6-mer frequency, TF over GST control)
binding signal (GABPA): 1.22 fold enrichment (6-mer frequency, TF over GST control)
binding signal (ERG): 1.21 fold enrichment (6-mer frequency, TF over GST control)
binding signal (ELF1): 1.15 fold enrichment (6-mer frequency, TF over GST control)
binding signal (EHF): 1.18 fold enrichment (6-mer frequency, TF over GST control)
binding signal (SPI1): 1.24 fold enrichment (6-mer frequency, TF over GST control)
binding signal (SPIB): 1.2 fold enrichment (6-mer frequency, TF over GST control)
binding signal (ELK3): 1.26 fold enrichment (6-mer frequency, TF over GST control)
